Data as given in PubChem BioAssay (NCI).
This is part of a sample that, as a whole, favours compounds with a hit. Of some 79,000 tested, about 15% had one in any assay. Values without a mark were called inactive. Cut-off read from the data, not from the text of the source: active = growth inhibition above about 70%; inactive = the rest. *1 amine or outer side, *2 acyl side, *3 side chain or, on linkers, in order; H or OH if unused. Where a SMILES comes first, the peptide text is derived from it. [ ]: non-standard residue; d: D form. X8 = C=CCC(O[*:1])C(=O)[*:2]; NMeV = CN[CH](C(=O)O)C(C)C; NMeA = CN[CH](C)C(=O)O; βAla = NCCC(=O)O

Experiment: NCI Yeast Anticancer Drug Screen. Data for the mlh1 rad18 strain (AID 175)
Conditions: S. cerevisiae mlh1 rad18 strain growth inhibition; at 50.0 µM; stronger effect = higher value
How it was run: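 Yeast w/ defined DNA-repair lesions; compound exposure; growth vs vehicle controls → % inhibition.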

SMILES | growth inhibition [%]
CCC1SCC(C)(C)NC1=O (stereo not given) | 1.4
CCOc1ccccc1NC(=O)C(=O)c1c(O)c2ccc(O)cc2oc1=O | -1.75
CC[N+](C)(C)c1ccc(/C=C(/C#N)C(=O)OC)cc1 | -1.55
Cc1c(O)c2ccc3ccccc3c2oc1=O | -6.4
CCOC(=O)CCCOc1ccccc1 | 19.7
CSc1ncc(C#N)c2nc(-c3ccccc3)nn12 | 18.3
CCOc1ccc2nc(NC(=O)C(=O)C(C(=O)c3ccccc3-c3ccccc3)C3OC(=O)c4ccccc43)sc2c1 (stereo not given) | -28.6
CC12CC(=O)NC(=O)N1CCS2 (stereo not given) | -6.15
CCOC(=O)C(=O)/C(=C/N1CCNC1=S)C(=O)OCC | -25.9
CC1(C)OC2C(C3N(c4ccccc4)CCN3c3ccccc3)OC(n3ccc(=O)[nH]c3=O)C2O1 (stereo not given) | -12.7
C=CCC1OC(=O)CCNC(=O)C(C)N(C)C(=O)C(C(C)C)N(C)C(=O)C(C(C)CC)NC(=O)C2CCCN2C1=O (stereo not given) (cyclo([X8]PI[NMeV][NMeA][βAla]); configuration not given here) | 17.8
CC1N(/N=C/c2ccccc2)C(c2ccccc2)C(c2ccccc2)N1/N=C/c1ccccc1 (stereo not given) | 6.25
ClCCOCc1ccc(Cl)cc1Cl | 19.9
CCOC(=O)OC1CC2CC(OC(=O)OCC)c3cccc(Br)c3C2c2ccccc21 (stereo not given) | 33.7
Cc1ccc(C)c2c(CC(=O)O)c[nH]c12 | -2.5
S=C1SC(=Nc2ccccc2)C(=Nc2ccccc2)N1c1ccccc1 | -20.6
COc1ccc(NC(=O)C(=O)Cc2ccc([N+](=O)[O-])c([N+](=O)[O-])c2CC(=O)C(=O)Nc2ccc(OC)cc2OC)c(OC)c1 | 8.05
CCO/C(Cc1ccc(Cl)cc1)=N/NC(N)=S | -15.5
O=c1[nH]c(-c2ccccc2)c(-c2ccccc2)nc1Cl | 18.1
OC(c1ccccc1)(c1c2ccccc2cc2ccccc12)C1CCC1 (stereo not given) | -5.65

SMILES | growth inhibition [%]
CNCCC(=O)c1ccccc1 | 2.25
NC(=O)c1nnc2c(F)cccc2c1N | -24.6
CCc1nnc(N)o1 | -14.2
CC(C)CNC(=O)Nc1ccccc1C(F)(F)F | -14.4
O=[N+]([O-])c1cccc(/C=N\O)c1 | -8.4
CCOC(=O)CNC(=O)C(Cc1cnc[nH]1)NC(=O)OCc1ccccc1 (stereo not given) | -3.7
Cc1cccnc1C | 7.85
CCOC(=O)C(Cc1ccc(OCc2ccccc2)c(OCc2ccccc2)c1)(NC=O)C(=O)OCC | 9
CC1(c2ccc(C(O)c3ccccc3)s2)OCCO1 (stereo not given) | 15.6
CCOC(=O)c1ccc(NC(=O)c2ccc(Cl)cc2Cl)cc1 | -4.25
CCN(CC)CCC1CC/C(=C\c2ccc(OC)cc2)C1=O (stereo not given) | 21.9
O=C(N/N=C\c1cccnc1)Nc1ccc(N=Nc2ccccc2)cc1 | 23.1
CCCCCC(=O)Nc1cc(N)cc(C(=O)O)c1 | -14.3
COc1ccc(/C=C2\CCC(CCN(C)C)(C3=CCCC3)C2=O)cc1 (stereo not given) | 9.4
COC(=O)c1cc(OC)c2cccnc2c1Nc1ccccc1 | -6.8
N#CCC(=O)N1CCCC1 | -26.2
CC1(C2(C)Nc3ccccc3O2)Nc2ccccc2O1 (stereo not given) | 9.05
S=c1ncnc2cc3[nH][nH]cc3cc12 | -2.25
CCOc1cc2c(cc1C(C)c1ccc(OCc3ccccc3)c(OC)c1)OCO2 (stereo not given) | 1.75
CC1=C(C(=O)Nc2ccc([N+](=O)[O-])cc2)C(c2ccco2)C(C(=O)Nc2ccc([N+](=O)[O-])cc2)=C(C)N1 | 14.9
